Experimental data as given in the supplement of paper PMC12632987.

B1: GBRAPL2_63_7406 (protein)
chain: SAVRRVLEALLRHAILDLDTAELLDEALETETDEEALYETLVEAILRIRPELTPEEAREVADKLIALAEQSEALLAEAVRDLTTLSKEEFLARLDALVAE
B2: GBRAPL2_63_7407 (protein)
chain: MTVRKVLEALLEHAILDLDTAERLEEALENETDEEELFETLVEAILDIRPELTPEEAREVAEKLVELAKQSEELLKEAVRALTTLSKEEFLAYLDELVAK
B3: GBRAPL2_64_7408 (protein)
chain: AKVHLAIAYEFKESTENGKKVLKLEATVYVIEDGEITELEAEVTATQLSETTWEVKLVLRQPDGSVLERTEVVTVPYEDVETEMLDLILEAAREAVAARR
B4: GBRAPL2_64_7409 (protein)
chain: PKVHLAIAYEVEEREEDGKKVLVLDATVYVIKDGEITELEAKVVAEQLSETTWLVKLELKKPDGSVIKREEVVEAPWEDVETEMLELVDEAAREAVEEEE
B5: GBRAPL2_83_7410 (protein)
chain: MEVLLELELTVTYKGNEEDKEKILDMLLEAQDKLRELGATAVVAEKLENGVYTFSLYAIYRGPREGAEKVRKTLEEFAEKIKKEFPEAKVEVKVLEEREL
B6: GBRAPL2_83_7411 (protein)
chain: MKIELDVELTVVIKGDEEEVEKIEDMMVETARELRKLGAAAVVATKEEDGVYTFVLDVLYVGDEEGAKKVIELLKESAEKIKKEFPEAKVTVKVVEKKVL
B7: GBRAPL2_83_7413 (protein)
chain: MTVRLALELTVTLEGDEEEKEALLDMMVETADELRKLGAAAVVAIEEEDGVLTIVLDVLVVGNKEQVEKVKKKLEEAAKEIKEKFPNAKVEVKVLEEEEL
B8: GBRAPL2_83_7414 (protein)
chain: TTIELDLLLEVKLKGDEEEKEELLDLMVEAADRLRELGASAAVAIKEENGVLEVEVHVIAVGDEELVKKVEEKLKEAAEEIKKKFPKAEVKVEVLERKEL
B9: GBRAPL2_83_7415 (protein)
chain: VERTVLITTEITVRHPDLTEEEALDLAGDVAARLREHGVKTVVGVEERDGVVHIVLESLTPDDPALRAAIDEEVDALVAELRARGAEVEVRREEEVVDVP
B10: GBRAPL2_83_7416 (protein)
chain: MKKRVLITHEIEVKSEKVTKEEALDLAGDVAERLREKGIAAVVSVEEEDGVILVEIEALLEDSEEKIKIVEEEVEKLVKRLEELGAEVKLKTEREEEIVP
B11: GBRAPL2_83_7417 (protein)
chain: VKKLKVITHDIEIKSENITEEEALDMAGDVAAELRKHGIKTVVGVERENGVVKVELESIMEDNEEKEKLVHEEVEKLVEELKKKGAEVKVETEEEIVEVE
B12: GBRAPL2_83_7418 (protein)
chain: VKTIRVITYDIEIKSENITEEEALDMAGDVAEELRKKGVKTVVGVEEENGVVHVTLEAIHEDDEELRKLIDEEVEKLVKELEAKGAEVKVKVEEELEEIE
B13: GBRAPL2_85_7419 (protein)
chain: MEKVTIVARSLAEAVDMAVDVVEALEPEGEIEVDLIVLVPSSELEAALAALPAAAAELKARLQELARRHPGLVVRAEVEIFDSDTREFHPDVRRFTVRDE
B14: GBRAPL2_85_7420 (protein)
chain: MEKITIVARTLEEAVEMAVDVVEALDPKGEIEVELIVLVPSSELEKAIAELPKAAEELKKKFQELAKKHPGLKINAEIEIFDSDTREFHPDVKKFTVEDK
B15: GBRAPL2_85_7421 (protein)
chain: TEKVTIVAHTLEEVVDMSVDVLEALEPKGTVEIEGIVAVPSSELEKALKELPKAAEELKKRLEELAKKRPGLTINAEIRIFNLDTKEFHPKVEKFTVKNE
B16: GBRAPL2_93_7422 (protein)
chain: MKVKVTIIRLVNGEVVEEEEREVTVEEAKKLIEELLKEAVANGERVIIEIYDKDTGWTFGDYVENEEQAEKALKRAKEILDDLEKEGKEVEITITIEKKT
B17: GBRAPL2_93_7423 (protein)
chain: MKVKVTVIELENGEVVRREERELSVEEAKELIRELLAEAIAAGNRVIIEIYDKETGWTFGYYAEDEEQAEKAYERTSEVLEDLAAEGKEVEVTITIERLE
B18: GBRAPL2_93_7424 (protein)
chain: NKVELIVKYLENGKLVKEEREVVSVEEAKAKIEELLKEAVENGEKVSIEIEDKDTGWVFGDYVENEEQAKKALERAKEILEDLAEEGKEVEVTIVIEKIT
B19: GBRAPL2_93_7425 (protein)
chain: NEVKVTIKHLVDGELVKEEERTVSVEEAKELIKKKLEEAIAAGNKVIIEIDDEDTGWSFGDYVTDEEQAKKALERAKEILEDLAAEGKKVEVEIVIEKIT
B20: uchl1_122_7426 (protein)
chain: METVEVVGRRETIEALAELIREVAAEHGIEVEVRIEELSPTTARLVVTIRVPPISDEELDALIADLEARAAALVEEKGLPRAEVGIATTKIIRAIRRAAA
B21: uchl1_122_7427 (protein)
chain: TATVEVVGRRETIETIAEIIREVAAEHGLEVEVRIEELSPTTARLVVTVRVPPISDEELAAFERALEERMARAVEEKGLSRAEVGIATTKVIRAVRRANA
B22: uchl1_122_7428 (protein)
chain: METVEVVGRRRAIEAFAEIVREVAAEHGIAVEVEIEELSPTTARLTITFDVPPISDEELAAFEEDLARRVAEAVRELGLSPAEFGIAYTKVVRAVRRANA
B23: uchl1_122_7429 (protein)
chain: MVRVEVVGRRRTVEALAEVIREVAARHGIDVRVEIEELSPTTARLVVDIRVPPMSDAALEAALADLERRAAELVERLGLSRAEVGIATTRIVRGIRRAAA
B24: uchl1_122_7430 (protein)
chain: TVTVEAVGRRETMETLAAVITEVLTAAGLTVEVRIEELSPTTARLTVTISGAPLSDAEVDALIEELRRRAAEAVERLGLDRATVGLAVGRVERGVRRLAA
B25: uchl1_122_7431 (protein)
chain: MKTVTVVVRKKDAPILIEIVREVAAEAGMKVEIEEEELSPNVVKLTITIDTTGLTEEQVEAAVEALERRVAEAMKETGSKSTDLRIAVGKIARAIRKAHA
B26: uchl1_122_7432 (protein)
chain: AETVTVIVPKEAAPIIVEVLKEVMAEHGATVEVELEELSENTVKITITIDTSGLTEEQVDAAVADLEERMAERFKEAGINSADAKNAVGRIARAIRRAGA
B27: uchl1_122_7433 (protein)
chain: MITIEVEVTSSLSPEALAILKEYAARLLDNAEFKEEKLSPGTLLLTVTGELKDVTDEEILAIENEALERASKMQTLTPNQRVSFGNALRRIARAVAKALA
B28: uchl1_122_7434 (protein)
chain: MITIEVDVSSSLSPEVLEIIKEFASRLLDNAEFEEEELSPGTRRLTITGELKDVSDEEILEIENEALERASKLQTLTPNERVSFGNALRRIARAVAKARA
B29: uchl1_122_7435 (protein)
chain: MITVEVLVTSSLSPAVLAIIKEYASRLLDNAEFELRRVDPGTLLLTVTGELKDVSDEEILAIRREAEERAAKDQTLTPNQRVSFGNALRRIARAVAKALA
B30: uchl1_122_7436 (protein)
chain: MITIEVLVTSSLSPEGLAIIKDYAAKLLKDAEFKEEEVSPGTLLLTITGELKDVSDEEILEIRREAEERASKNQNLTPNERVSFGNALRRIARAVAKAKA
B31: uchl1_122_7437 (protein)
chain: MITIEVLVSSSISEKVLEIIKKFASKLLKNPKFKIEQVSPGTLKITITGELKDVSEEEIREIYNEALEELGKLQDITPNEKVSANTALRKIARDVARARR
B32: uchl1_122_7438 (protein)
chain: MLTIEVDVTSSLSPEGLEILKEYVSKLLDNPKFEEELVSPGTLRLIFTGELKDLTEEEIREIENEALEKAGANQSLTPNQRVSFGNAVRRIARQVAKARA

target: GABARAPL2, P60520; assay: median log2 fold change of GCK-ALFA target abundance (FLAG IP / Myc IP barcode read proportion) (log2 ratio); each designed protein is fused to an ALFA-tag nanobody in HEK293 cells to bring the named protein to FLAG-tagged glucokinase (GCK); Myc marks an untargeted standard; higher = target protein stabilised (more abundant); details: target protein: 3xFLAG-MCP-GCK-ALFA reporter; HEK293 landing pad (RPLP)
In short: (§1)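 Sequencing of reverse-transcribed, amplified circular RNA barcodes from anti-FLAG and anti-Myc immunoprecipitates provided the readout for an ALFA-nanobody-fused binder library recombined into HEK293 landing-pad cells. Those cells were induced with 2 μg mL^−1 doxycycline, transfected with a plasmid expressing a FLAG-tagged target and a Myc-tagged standard, and lysed after 48 h. Target abundance is the per-binder median log2 ratio of FLAG to Myc barcode read proportions. Only barcodes at a proportion of ≥10^−7 in both replicates and binders with ≥3 barcodes per replicate were kept, with a 10^−6 pseudocount added before the two replicates were pooled.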

GABARAPL2, P60520, sequence (P60520 whole entry, the tested form may be a part): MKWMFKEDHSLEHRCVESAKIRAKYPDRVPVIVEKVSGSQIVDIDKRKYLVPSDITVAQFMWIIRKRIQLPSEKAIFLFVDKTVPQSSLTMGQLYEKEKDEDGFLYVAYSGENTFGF

Binder	median log2 fold change
B1	-0.0969
B2	0.0216
B3	0.118
B4	-0.0236
B5	-0.0517
B6	-0.364
B7	-0.417
B8	0.119
B9	-0.00519
B10	0.184
B11	0.0338
B12	0.388
B13	0.0842
B14	0.19
B15	0.266
B16	0.15
B17	-0.302
B18	0.137
B19	-0.332

target: UCHL1, P09936; assay: as above; details: target protein: 3xFLAG-MCP-GCK-ALFA reporter; HEK293 landing pad (RPLP)
In short: as §1

UCHL1, P09936, sequence (P09936 whole entry, looked up): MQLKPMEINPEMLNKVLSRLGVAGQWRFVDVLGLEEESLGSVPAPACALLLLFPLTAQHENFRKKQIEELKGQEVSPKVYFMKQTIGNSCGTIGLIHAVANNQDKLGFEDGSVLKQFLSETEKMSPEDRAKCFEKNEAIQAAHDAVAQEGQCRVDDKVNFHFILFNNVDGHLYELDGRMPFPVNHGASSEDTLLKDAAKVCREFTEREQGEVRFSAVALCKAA

Binder	median log2 fold change
B20	0.214
B21	0.284
B22	-0.0204
B23	0.096
B24	0.13
B25	-0.183
B26	0.325
B27	0.0352
B28	0.213
B29	-0.0374
B30	0.0349
B31	-0.0419
B32	0.324
